The values that follow come from PubChem BioAssay AID504766 (The Scripps Research Institute Molecular Screening Center, 2011).

Out of some 340,000 compounds screened, about 3,400 (1%) were called active. The list comes from a sample in which actives are over-represented; it also holds similar structures and randomly drawn compounds. Values without a mark were called inactive.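 How the source made its calls: active means inhibition above the mean over all tested compounds plus 3 SD (cut at about 4.2% in these data); inactive means the rest.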

The target in the assay is Nuclear receptor subfamily 0 group B member 1 (Homo sapiens) (UniProt P51843). The assay can be described thus: relief of DAX1 transcriptional repression – cell-based, HEK293, Gal4-DAX1, luciferase luminescence, primary screen (AID 504766).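 Further: 0% = DAX1-transfected cells with DMSO and 100% = empty-vector control cells with DMSO; inhibition shows as a rise in luminescence from relieved DAX1 repression.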 The conditions noted are these: HEK293 Gal4-DAX1 luciferase reporter, at 6.75 µM, hits give high values. For orientation: A reporter such as luciferase makes a cellular process visible.
Sequence of Nuclear receptor subfamily 0 group B member 1 (Homo sapiens) (P51843 207-470 limits assumed): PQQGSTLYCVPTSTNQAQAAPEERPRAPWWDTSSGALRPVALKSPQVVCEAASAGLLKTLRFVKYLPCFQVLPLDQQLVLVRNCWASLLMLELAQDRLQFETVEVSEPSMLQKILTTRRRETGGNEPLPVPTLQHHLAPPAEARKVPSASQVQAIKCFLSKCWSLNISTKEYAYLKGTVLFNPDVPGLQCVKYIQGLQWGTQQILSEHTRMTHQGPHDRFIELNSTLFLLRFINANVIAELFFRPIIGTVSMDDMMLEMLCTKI
For `O=C(COc1ccccc1F)NNC(=O)c1cc(Br)ccc1Cl`, the inhibition is 0.63%. With `NC(=O)c1c(NC(=O)c2ccccc2)sc2c1CCCC2`, the inhibition was 4.41% (active). In the case of `Cc1ccc(NC(=O)Cn2sc3ccccc3c2=O)cc1` it was 2.09%; in that of `Cc1cc(Nc2ccc(Br)cc2)nc2ccccc12`, 5.55% (active); in that of `COc1ccccc1NC(=S)N1CCN(c2ccc(F)cc2)CC1`, 0.5%. Consider `O=C(NCCCn1ccnc1)c1ccccc1F`, for which the inhibition is 1.27%. In the case of `COc1cc(C)c(CN2CCN(C(=O)CCC(=O)c3ccc(C)s3)CC2)cc1OC` it was 0.95%; in that of `COc1ccc(Cl)cc1C(=O)Nc1ccc(N(C)C(C)=O)cc1`, -0.13%. Next, `Fc1ccccc1/C=N/Nc1cc(N2CCCCC2)ncn1`: 9.97% (active). For the compound `CC1CCN(c2ccc3c(c2)S(=O)(=O)c2cc(C(=O)O)ccc2C3=O)CC1`, the inhibition was -0.21%. Next, `COc1cccc(OCC(=O)NCCS(=O)(=O)N2CCN(c3ccccc3)CC2)c1`: 0.69%.

As for `COc1ccc(C(=O)NC2CC(C)(C)NC(C)(C)C2)cc1OC`, the inhibition is 0.53%.

As to `C[C@H](CO)N1C[C@H](C)[C@@H](CN(C)S(=O)(=O)c2ccc(F)cc2)OCc2cnnn2CCCC1=O`, the inhibition was 0.91%.

For the compound `COc1ccc(-c2ccc3[nH]c4c(c3c2)CCN2C[C@H]3[C@H](C)ON(C)[C@H]3C[C@@H]42)cc1`, the inhibition is -1.11%. In the case of `Cc1cccnc1CC(C)NC(=O)c1cc(COc2cncc(Cl)c2)on1` (stereo unspecified) it was 0.03%; in that of `CNS(=O)(=O)c1ccc2c(c1)[nH]c(=S)n2C`, 0.47%. Consider `Cc1cccc(C(=O)C(O)(c2ccccc2)C2CCCCC2=O)c1` (stereo unspecified), for which the inhibition is 0.38%. With `O=C(COC(=O)c1ccc(S(=O)(=O)Nc2ccccc2)cc1)NCC1CCCO1` (stereo unspecified), the inhibition is -0.38%.

In the case of `Cc1csc(SCC(=O)Nc2ccc(C)c(S(=O)(=O)N(C)C)c2)n1`, the inhibition was 0.09%. In the case of `CCOC(=O)C[C@H]1c2ccc(C(F)(F)F)cc2S(=O)(=O)N1c1ccccc1` it was 0.49%; in that of `Cc1cccc(OCC(=O)Nc2ccccc2F)c1`, 5.58% (active); in that of `Cc1cccc(C(=O)OCC(=O)Nc2sccc2C(N)=O)c1C`, 0.47%.

For `NC(=O)C1(Nc2ccc(-c3ccccc3)cc2)CCCC1`, the inhibition is 0.6%. Next, `O=C(Nc1ncccc1O)c1ccc(S(=O)(=O)N2CCCC2)cc1`: 2.95%; `CC(C)c1ccc(C=NNc2ccc([N+](=O)[O-])cn2)cc1`: 4.47% (active); `O=C(O)c1ccccc1Cc1ccc(F)c2ccccc12`: 1.12%. As to `Nc1ccc(C(=O)Nc2ccccc2N)cc1`, the inhibition is 22.7% (active). In the case of `CN(Cc1ccccc1)C(=O)c1cccc(C(=O)N(C)Cc2ccccc2)c1` it was 0.91%; in that of `Cc1ccc(S(=O)(=O)N2C[C@]3(O)C[C@@H]4C(=O)N(c5ccccc5)C(=O)[C@@H]4C[C@]3(OC(=O)NC3CC3)C2)cc1`, -1.25%; in that of `C=CCn1nc(C(=O)OCC)cc1-c1sc(NC(=O)c2ccccc2)nc1C`, -1.54%.

For `O[C@H]1C[C@H](c2ccc(Cl)cc2)N(Cc2cccs2)C[C@@H]1n1cc(C2CC2)nn1`, the inhibition was 0.67%. In the case of `CC(=O)c1ccccc1NC(=O)COC(=O)C1COc2ccccc2O1` (stereo unspecified) it was 0.71%; in that of `C[C@H](CO)N1C[C@H](C)[C@@H](CN(C)C(=O)c2cnccn2)Oc2ncc(Br)cc2C1=O`, -0.09%.

Consider `CCCCOC(=O)Nc1nnc(CC(=O)NCc2ccccc2)s1`, for which the inhibition was -0.2%. With `CC(C)CC(=O)N/C(N)=N/c1nc2ccccc2s1`, the inhibition is 0.77%. `CCc1c(N=O)c(-c2ccccc2)n(O)[n+]1[O-]`: the inhibition is 0.23%. In the case of `Cc1ccc(/C=N/NC(=S)NC2CCCCC2)o1` it was 4.44% (active). Regarding `CCCN(C(=O)CSc1nnc(N)s1)c1c(N)n(Cc2ccccc2)c(=O)[nH]c1=O`, the inhibition is -2.02%. On to `COc1cc(/C=N/N2CCN(c3ccccc3)CC2)ccc1OC(C)=O`, for which the inhibition is -0.26%. In the case of `Cc1ccc(S(=O)(=O)N2CCN(C(=O)CCC(=O)NC3CCCc4ccccc43)CC2)cc1` (stereo unspecified), the inhibition is 4.27% (active).

With `Cc1[nH]n(-c2ccccc2)c(=O)c1CCOC(=O)c1ccc(C(F)(F)F)cc1`, the inhibition is 5.49% (active). Regarding `COc1cccc(NC(=O)CN(C)C(=O)c2cc(Cl)nc3ccccc23)c1`, the inhibition was -0.56%. For `COc1ccc2nc(-c3ccccn3)ccc2c1`, the inhibition was -0.26%.

As to `COc1ccc(CN2C(=O)C(CC(=O)NCCCCc3ccccc3)CC(C(=O)N3CCOCC3)=C2C)cc1` (stereo unspecified), the inhibition is -0.84%. For the compound `Cc1ccc(C=O)c([B-](F)(F)F)c1`, the inhibition was -0.38%.

Take `CC(C)Sc1ncnc2c1cnn2-c1ccccc1`: the inhibition is 6.85% (active). In the case of `O=C(CSCc1ccccc1)Nc1ccccc1`, the inhibition is 7.09% (active). In the case of `COc1cc(SC)ccc1C(=O)N(Cc1ccccc1)c1ccccc1` it was -0.88%; in that of `COc1ccc(C(=O)c2oc3ccc(Br)cc3c2NC(C)=O)cc1`, 0.74%. Regarding `CNS(=O)(=O)c1ccc(NC(=O)Nc2ccc3c(c2)OCO3)cc1`, the inhibition is 4.23% (active). Next, `Cc1cccc(NC(=O)C(C)SCc2ccccc2)c1` (stereo unspecified): -1.2%; `Cc1ccc(CN(C)C[C@@H]2OCc3cnnn3CCCC(=O)N([C@@H](C)CO)C[C@H]2C)cc1`: 0.34%.

`COc1ccc([C@H]2N[C@]3(CCCN(Cc4ccco4)C3=O)[C@H]3C(=O)N(C)C(=O)[C@@H]23)cc1`: the inhibition was 0.93%. Next, `Cc1onc(-c2ccccc2)c1-c1nnc(COC(=O)c2ccc(N(C)C)cc2)o1`: -0.6%. In the case of `CCc1ccccc1NC(=O)CN(c1ccc(OC)cc1OC)S(=O)(=O)c1ccccc1[N+](=O)[O-]`, the inhibition was 5.44% (active). In the case of `CC(=O)c1ccc(S(=O)(=O)NCc2nnnn2-c2ccccc2)cc1` it was 0.03%. On to `CN(C)/C=C(/C(=O)c1ccccc1Cl)S(C)(=O)=O`, for which the inhibition was -0.35%. As to `COc1ccc(C(C(=O)NCC2CCCO2)N(C(=O)Cn2nnc3ccccc32)c2ccc(NC(C)=O)cc2)cc1OC` (stereo unspecified), the inhibition is -0.65%. Next, `CC(=O)c1sc(N/N=C/c2ccc(C(C)C)cc2)nc1C`: 0.37%; `CC(=O)Nc1ccc(SCC(=O)NC(=O)c2ccc(Cl)cc2)cc1`: 0.53%; `COc1ccc(-c2ccc(CN3C(C(C)C)C(=O)N(Cc4cn(CC5CCCCC5)nn4)CCS3(=O)=O)cc2)cn1` (stereo unspecified): -0.57%. In the case of `NS(=O)(=O)c1ccccc1NC(=O)c1c(O)c2ccccc2[nH]c1=O` it was 4.59% (active).

On to `CCOc1ccc(CCNC(=O)COC(=O)c2ccc(C)c(S(=O)(=O)N3CCOCC3)c2)cc1OCC`, for which the inhibition is -0.65%.

As for `N#Cc1c(NC(=O)C2CCCO2)sc2c1CCCCC2` (stereo unspecified), the inhibition was 4.7% (active). Next, `COc1ccc(-n2nc(C(=O)NCC(=O)N3CCN(c4ccccc4OC)CC3)c3ccccc3c2=O)c(OC)c1`: -1.07%; `COc1ccccc1CCNC(=O)c1cnccn1`: 0.75%; `CCOC(=O)c1ccc(NC(=S)Nc2cc(C)cc(C)n2)cc1`: 1.42%.

For `C[C@@H]1CN([C@H](C)CO)S(=O)(=O)c2ccc(C#C[C@@H](C)O)cc2O[C@@H]1CN(C)Cc1ccc(-c2ccccc2)cc1`, the inhibition was -0.61%.

Take `COc1ccc(C2Nc3ccccc3C(=O)N2c2ccc(Cl)cc2)cc1Cn1cc([N+](=O)[O-])cn1` (stereo unspecified): the inhibition was 4.6% (active). Next, `COc1ccc(OCc2cc(C(=O)NCC3(C)COC3)no2)c(Cl)c1`: 0.65%; `CC(NC(=O)C1CCC(CNc2c(N3CCOCC3)c(=O)c2=O)CC1)c1ccccc1` (stereo unspecified): 0.2%. In the case of `Cc1ccccc1-c1ccc2c(c1)O[C@@H](CN(C)Cc1ccc(C(=O)O)cc1)[C@@H](C)CN([C@H](C)CO)S2(=O)=O` it was -0.49%; in that of `CNS(=O)(=O)c1ccc(NC(=O)C2CC(=O)N(c3ccc(Cl)cc3)C2)cc1` (stereo unspecified), 4.35% (active); in that of `Cc1ccc([C@H]2N[C@]3(CCCN(CC4CCCCC4)C3=O)[C@H]3C(=O)N(Cc4ccccc4)C(=O)[C@@H]23)cc1`, -0.61%. Next, `Cc1nnc(SCC(=O)NC(=O)NC2CCCC2)n1N`: -0.17%; `CCCCOC(=O)c1[nH]c(C)c(C(=O)OC)c1C`: 2.23%.

With `COc1ccc(NC(=S)NCC2CCN(c3ccc(OC)cc3)C2)cc1` (stereo unspecified), the inhibition was 0.86%. For `Cn1ncc([N+](=O)[O-])c1C(=O)Nc1cc(Cl)ccc1Cl`, the inhibition was 1.05%. Next, `CCOC(=O)/C(C#N)=C\c1c(C)cc(C)c(COC(C)=O)c1C`: 5.6% (active); `COc1ccc(-c2csc3nc(-c4ccccc4F)oc(=O)c23)cc1OC`: -1.37%; `CCCC(=O)N1c2ccccc2NC2=C(C(=O)CCC2)C1c1ccc(F)cc1` (stereo unspecified): -0.04%.

Turning to `CCn1nnnc1SCC(=O)c1ccc(C)cc1C`, the inhibition is -0.2%. Next, `CCc1nnc(NC(=O)c2ccco2)s1`: 1.93%.

For `Nc1ccc2nn(-c3ccc(Cl)cc3)nc2c1`, the inhibition was 5.29% (active). In the case of `CN(C)C(CNC(=O)c1cccc(S(=O)(=O)N2CCc3ccccc3C2)c1)c1ccccc1` (stereo unspecified) it was -0.17%; in that of `Clc1ccc(-c2cc(COc3ccccc3)no2)cc1Cl`, 0.18%; in that of `Cc1ccc([C@H]2N[C@]3(CCCN(Cc4ccccc4)C3=O)[C@H]3C(=O)N(Cc4ccccc4)C(=O)[C@@H]23)cc1`, 0.82%. Regarding `CCCOC(=O)Cc1c(O)c2ccccc2[nH]c1=O`, the inhibition was -0.26%.

Take `Cn1nc(N)c2ncc(C(Cl)(Cl)Cl)nc21`: the inhibition was 0.87%.

As to `CCCCN1C[C@H](c2ccc(Br)cc2)[C@@H](CC(=O)Nc2ccc(Br)cc2)C1=O`, the inhibition was -0.08%. In the case of `COC(=O)c1sc(SC)c(S(=O)(=O)C(C)C)c1N/N=C(\C#N)S(=O)(=O)c1ccccn1` it was 4.53% (active).

What is called inhibition is the relative decrease from the control value, in per cent.
